# Measurements from PubChem BioAssay AID1650 (Southern Research Specialized Biocontainment Screening …, 2009).
# Potency and affinity values are given separately. The source made the active and inactive calls. Entries that show only a call come without a potency. The rule behind the calls is not given here.
# Test: mammalian cell viability reduction – secondary assay, cytotoxicity control for West Nile virus antiviral project, dose response (AID 1650)
# Details: Mammalian host cell viability, cytotoxicity counter-screen; series mostly up to 10 µM
row,SMILES,outcome
1,Cc1ccc(Sc2nnc(Cc3ccccc3)c3ccccc23)cc1,inactive
2,COc1ccc(-c2cc(-c3ccc(OC)cc3)nc(-c3ccc4c(c3)NC(=O)CO4)c2)cc1,inactive
3,O=c1c(O[C@@H]2O[C@H](CO)[C@@H](O)[C@H](O)[C@H]2O)c(-c2ccc(O)c(O)c2)oc2cc(O)cc(O)c12,inactive
4,CCOC(=O)C(CC)(CC)C(=O)/C=C/c1cccc(Br)c1,inactive
5,Cc1ccc(OCC(=O)c2cc(C)c(C)cc2C)c([N+](=O)[O-])n1,inactive
6,Cc1ccc(S(=O)(=O)c2c(N)n(CCCN(C)C)c3nc4ccccc4nc23)cc1,inactive
7,Cn1cc([N+](=O)[O-])c(C(=O)Nc2ccn(C34CC5CC(CC(C5)C3)C4)n2)n1,inactive
8,COc1cc(C2c3c(oc4cc(C)c(C)cc4c3=O)C(=O)N2c2cc(C)ccn2)ccc1O (stereo unspecified),inactive
9,Cc1ccc(-c2nc3ccccc3n3nnnc23)cc1,inactive
10,OCCN(CCO)CC(O)COc1ccc(C23CC4CC(CC(C4)C2)C3)cc1 (stereo unspecified),inactive
11,COc1cc(-c2cc3nc(C)c(C)c(=O)n3[nH]2)cc(OC)c1OC,inactive
12,CCN(CC)CCNC(=O)c1sc2ncn(CC(=O)Nc3ccc(C)c(Cl)c3)c(=O)c2c1C,inactive
13,C=CCNC(=O)c1ccc(-c2nc(-c3ccc(Cl)cc3Cl)cs2)cc1,inactive
14,CC(C)N1CCc2c(sc(NC(=O)c3ccc(C(=O)c4ccccc4)cc3)c2C(N)=O)C1,inactive
15,Cc1cc(F)ccc1N1CCC(N2CCN(C(C)C)C(CCO)C2)CC1 (stereo unspecified),inactive
16,Cc1ccc(-n2c(SCC(=O)Nc3ccc(N4CCOCC4)cc3)nc3ccccc3c2=O)cc1,inactive
